Assay results published in PubChem BioAssay AID720561 (Broad Institute, 2013).
Potency and affinity values are given separately. Calls of active or inactive are those of the source. The rule behind the calls is not given here.

Assay: suppression of HIF-dependent reporter luminescence – cell-based, dry powder samples, 2158-07, ARNT-TACC3 inhibitor project, dose response (AID 720561)
Details: HIF luciferase reporter cells; series mostly up to 50 µM; activity change, negative = inhibition: at the top concentration
For `Cc1c(C(=O)N(C)C)sc2nc(-c3ccccn3)[nH]c(=O)c12`, the “activity change, negative = inhibition” value was 76.3% (inactive). For `O=C(CSc1ccc(-c2ccccn2)nn1)NC1CCCCC1`, the “activity change, negative = inhibition” value was 118% [at 26 µM] (inactive). With `CC1CCN(S(=O)(=O)c2ccc(C(=O)Nc3nnc(-c4ccno4)o3)cc2)CC1` the “activity change, negative = inhibition” value was -3.2% (inactive). In the case of `O=C(CSc1ccc(-c2ccccn2)nn1)N1CCCC1`, the “activity change, negative = inhibition” value is reported as 118% (inactive). For `FC(F)(F)c1cc(-c2nn[nH]n2)cc(C(F)(F)F)c1`, the “activity change, negative = inhibition” value was -1.41% (inactive). For `O=C(CSc1ccc(-c2ccccn2)nn1)Nc1ccccc1`, the “activity change, negative = inhibition” value was 226% (inactive). In the case of `CC1CCN(S(=O)(=O)c2ccc(C(=O)Nc3nnc(-c4ccccn4)o3)cc2)CC1`, the “activity change, negative = inhibition” value is reported as 0.208% (inactive). For `Cc1ccc(C(=O)Nc2nc(-c3ccccn3)cs2)cc1S(=O)(=O)N1CCOCC1`, the “activity change, negative = inhibition” value was 128% [at 26 µM] (inactive). With `C=CC1=C(C(=O)O)N2C(=O)[C@@H](NC(=O)/C(=N\O)c3csc(N)n3)[C@H]2SC1` (stereo in doubt) the “activity change, negative = inhibition” value was -6.02% (inactive).
